Test [1] has as its target Paired box protein Pax-6 (Homo sapiens) (UniProt P26367). As to the kind of experiment: ATG_Pax6_CIS: Attagene CIS-FACTORIAL HepG2 Assay for human Paired Box 6 (PAX6) (AID 2282956). To be noted: HepG2 CIS-FACTORIAL PAX6 reporter transcription, RNA readout; actives raise or lower the signal. In a few lines: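 DMSO-referenced bidirectional fits of reporter mRNA fluorescence; HepG2 with transient cis-promoter MRTUs, 24 h post-dose, RT-PCR plus capillary electrophoresis detection.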

Test [2] can be described thus: ATG_PXRE_CIS: Attagene CIS-FACTORIAL HepG2 Assay for human Pregnane X Receptor Element (PXRE) (AID 2282957). The following applies: HepG2 Attagene CIS-FACTORIAL PXRE reporter, mRNA; actives raise or lower the signal. The gist of the method: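 Fluorescent capillary electrophoresis of amplified reporter cDNA gave the signal, collected 24 h after dosing HepG2 cells that held transfected cis-element reporter constructs.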

Test [3] is described as follows: ATG_PPRE_CIS: Attagene CIS-FACTORIAL HepG2 Assay for human Peroxisome Proliferator-activated Response Element (PPRE) (AID 2282958). To be noted: HepG2 PPRE cis-element reporter, Attagene transcription factor profiling; actives raise or lower the signal. In a few lines:
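After human HepG2 hepatoma cells were transiently transfected with cis-promoter reporter constructs, they were exposed to test chemicals for 24 hours. Reporter RNA was then reverse-transcribed, PCR-amplified, FAM-labeled, HpaI-digested and quantified by capillary electrophoresis.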

Test [4] can be described thus: ATG_RORE_CIS: Attagene CIS-FACTORIAL HepG2 Assay for human RAR-related Orphan Receptor Element (RORE) (AID 2282959). The following applies: HepG2 Attagene cis-factorial RORE reporter, mRNA; actives raise or lower the signal. The gist of the method: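 Measured here: transcript induction of a cis-regulated reporter in HepG2 cells transiently transfected via FuGene 6. After 24 h, RNA was processed by RT-PCR and fluorescent capillary electrophoresis; DMSO defined baseline activity.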

Test [5] in a line: ATG_Sox_CIS: Attagene CIS-FACTORIAL HepG2 Assay for human SRY-box transcription factor (SOX) (AID 2282960). The following applies: HepG2 Attagene cis-factorial SOX reporter, mRNA; actives raise or lower the signal. In a few lines: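 Using transiently transfected HepG2 cells, reporter transcription driven by cis elements was assessed 24 h after dosing. Signal was fluorescence of capillary-separated RT-PCR products, with DMSO defining baseline activity.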

The target in test [6] is Signal transducer and activator of transcription 3 (Homo sapiens) (UniProt P40763). As to the kind of experiment: ATG_STAT3_CIS: Attagene CIS-FACTORIAL HepG2 Assay for human Signal Transducer and Activator of Transcription 3 (STAT3) (AID 2282963). The following applies: HepG2, Attagene cis-factorial STAT3 reporter transcription; actives raise or lower the signal. In a few lines: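 Uses human liver HepG2 transiently carrying cis-regulated reporter transcription units. Following 24 h dosing, reporter mRNA induction was detected by RT-PCR and capillary electrophoresis, analysed bidirectionally versus DMSO.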
Sequence of Signal transducer and activator of transcription 3 (Homo sapiens) (P40763 whole entry, looked up): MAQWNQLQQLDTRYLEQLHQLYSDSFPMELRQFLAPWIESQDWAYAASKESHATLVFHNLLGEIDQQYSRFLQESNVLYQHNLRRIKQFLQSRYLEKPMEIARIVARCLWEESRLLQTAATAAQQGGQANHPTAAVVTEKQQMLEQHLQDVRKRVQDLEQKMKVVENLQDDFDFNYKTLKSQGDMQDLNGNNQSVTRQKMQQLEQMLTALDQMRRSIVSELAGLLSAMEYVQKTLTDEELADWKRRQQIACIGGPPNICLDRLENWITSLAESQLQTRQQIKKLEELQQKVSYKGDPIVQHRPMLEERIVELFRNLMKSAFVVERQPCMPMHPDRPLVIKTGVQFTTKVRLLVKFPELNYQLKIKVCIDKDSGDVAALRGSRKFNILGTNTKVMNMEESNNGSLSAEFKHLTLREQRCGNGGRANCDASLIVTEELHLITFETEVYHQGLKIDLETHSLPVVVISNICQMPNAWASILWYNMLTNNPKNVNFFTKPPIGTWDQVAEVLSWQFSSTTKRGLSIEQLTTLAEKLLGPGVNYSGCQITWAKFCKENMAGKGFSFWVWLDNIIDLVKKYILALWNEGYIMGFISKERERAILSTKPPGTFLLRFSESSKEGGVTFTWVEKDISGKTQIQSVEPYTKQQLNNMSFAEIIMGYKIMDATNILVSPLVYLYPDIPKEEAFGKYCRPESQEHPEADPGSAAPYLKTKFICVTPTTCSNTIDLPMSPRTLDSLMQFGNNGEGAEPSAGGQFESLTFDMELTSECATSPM

The nature of test [7]: ATG_TA_CIS: Attagene CIS-FACTORIAL HepG2 Assay for human TA Basal Promoter (AID 2282964). The following applies: HepG2 Attagene CIS-factorial TA basal promoter reporter; actives raise or lower the signal. In a few lines: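 Background-control readout: TA basal promoter reporter mRNA, fitted in both directions relative to DMSO. Measured by RT-PCR and capillary electrophoresis 24 hours after treating HepG2 human liver cells transiently carrying multiplexed cis-regulated reporter constructs.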

Test [8] in a line: ATG_TCF_b_cat_CIS: Attagene CIS-FACTORIAL HepG2 Assay for human T-Cell-Factor with beta-catenin (TCF/b-cat) (AID 2282965). To be noted: HepG2 TCF/beta-catenin cis-reporter transcription, actives raise or lower the signal. The gist of the method: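 In this cis-format system, transfected HepG2 cells report endogenous transcription factor activity. Readout after 24 h exposure is reporter transcript abundance from RT-PCR and capillary electrophoresis, analysed for gain or loss of signal versus DMSO.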

Test [9] is described as follows: ATG_TAL_CIS: Attagene CIS-FACTORIAL HepG2 Assay for human TAL Basal Promoter (AID 2282966).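 Further: background control endpoint measuring basal TAL promoter reporter mRNA not a specific factor.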 The following applies: HepG2 Attagene cis-factorial TAL promoter reporter; actives raise or lower the signal. The gist of the method:
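Transiently transfected HepG2 (cis-regulated reporter units), 24 h treatment, mRNA read by fluorescent CE after RT-PCR; bidirectional fit, DMSO baseline.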

Test [10] can be described thus: ATG_TGFb_CIS: Attagene CIS-FACTORIAL HepG2 Assay for human Transforming Growth Factor (TGF) (AID 2282967). To be noted: HepG2 Attagene CIS TGFb reporter, mRNA transcription; actives raise or lower the signal. In a few lines:
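Endogenous TGFB1-linked transcription factor activity read as reporter mRNA via RT-PCR and capillary electrophoresis, 24 h after dosing transiently transfected HepG2 cells. Gain or loss of signal fitted relative to DMSO.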

The nature of test [11]: ATG_VDRE_CIS: Attagene CIS-FACTORIAL HepG2 Assay for human Vitamin D Receptor Element (VDRE) (AID 2282968). To be noted: HepG2 VDRE cis-reporter transcription, actives raise or lower the signal. The gist of the method: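 Transfected HepG2 reporter cells, chemical treatment 24 h. RNA isolated, cDNA amplified with reporter-specific primers, products analysed by capillary electrophoresis. Endpoint fitted in both directions versus DMSO.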

Test [12] has as its target X-box-binding protein 1 (Homo sapiens) (UniProt P17861). In words: ATG_Xbp1_CIS: Attagene CIS-FACTORIAL HepG2 Assay for human X-box Binding Protein 1 (XBP1) (AID 2282972). To be noted: HepG2 XBP1 cis-element reporter, Attagene multiplex; actives raise or lower the signal. The gist of the method:
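Changes in reporter transcript abundance, read by RT-PCR and capillary electrophoresis, reflect endogenous transcription factor activity. Transfected HepG2 cells received compound for 24 hours; DMSO defined baseline for bidirectional analysis.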

Test [13] is described as follows: ATG_M_19_TRANS: Attagene TRANS-FACTORIAL HepG2 Assay for M19 Transcription Factor (Internal Marker) (AID 2282974; active means hit-call score of the fitted dose curve at least 0.9, where 1 is the maximum). The following applies: HepG2 Attagene TRANS-FACTORIAL M19 internal marker reporter. In a few lines: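 Gain-of-signal in reporter mRNA, relative to DMSO, was scored from capillary electrophoresis fluorescence. HepG2 cells carried transiently transfected multiple reporter transcription units and were incubated with test chemicals for 24 h.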

Test [14] in a line: ATG_GAL4_TRANS: Attagene TRANS-FACTORIAL HepG2 Assay for GAL4 (Internal Marker) (AID 2282976; active means hit-call score of the fitted dose curve at least 0.9, where 1 is the maximum). The following applies: HepG2 Attagene TRANS GAL4 internal marker reporter. The gist of the method:
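HepG2 cells transiently transfected with multiplexed GAL4-UAS reporter constructs were dosed for 24 h. Reporter mRNA was measured by RT-PCR, 6-FAM primer extension, HpaI digestion and capillary electrophoresis, and gain of signal was fitted relative to DMSO.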

Test [15] concerns the target Transcription factor Sp1 (Homo sapiens) (UniProt P08047). As to the kind of experiment: ATG_Sp1_CIS: Attagene CIS-FACTORIAL HepG2 Assay for human Specificity Protein 1 (Sp1) (AID 2282961). To be noted: HepG2 Sp1 cis-reporter transcription, actives raise or lower the signal. In a few lines:
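After transient transfection of HepG2 cells with cis-promoter reporter units and 24 h chemical treatment, reporter transcripts were quantified by RT-PCR and capillary electrophoresis fluorescence. Gain- and loss-of-signal fitted against DMSO.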

Test [16] can be described thus: ATG_SREBP_CIS: Attagene CIS-FACTORIAL HepG2 Assay for human Sterol Regulatory Element Binding (SREBP) (AID 2282962). The following applies: HepG2 Attagene cis-factorial SREBP reporter, mRNA; actives raise or lower the signal. The gist of the method:
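In this cis-format assay, HepG2 liver cells express reporters controlled by promoter elements responsive to native transcription factors. Exposure lasts 24 h; reporter mRNA fluorescence from capillary electrophoresis gives the signal, fitted bidirectionally against DMSO.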

For test [17], the target named is Nuclear receptor subfamily 1 group I member 3 (Homo sapiens) (UniProt Q14994). In words: ATG_CAR_TRANS: Attagene TRANS-FACTORIAL HepG2 Assay for human Constitutive Androstane Receptor (CAR) (AID 2282969; active means hit-call score of the fitted dose curve at least 0.9, where 1 is the maximum;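 further: activators raise reporter mRNA above DMSO so AC50 marks induction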). The following applies: HepG2 Attagene TRANS-FACTORIAL CAR reporter. In a few lines:
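Steps: transient transfection of HepG2 with multiple GAL4-UAS reporter units; 24 h compound incubation; RNA isolation, RT-PCR, 6-FAM primer extension, HpaI digest; capillary electrophoresis. Gain-of-signal relative to DMSO negative control.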

In test [18] the target is Estrogen receptor (Homo sapiens) (UniProt P03372). As to the kind of experiment: ATG_ERa_TRANS: Attagene TRANS-FACTORIAL HepG2 Assay for human Estrogen Receptor alpha (ERa) (AID 2282970; active means hit-call score of the fitted dose curve at least 0.9, where 1 is the maximum). The following applies: HepG2 Attagene TRANS ERa GAL4 reporter, mRNA. The gist of the method:
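One of 30 multiplexed endpoints from a HepG2 TRANS system, this one reports ERa-Gal4-driven reporter mRNA. Transcripts were quantified 24 hours post-dosing by fluorescent RT-PCR and capillary electrophoresis, with activity scored as induction over DMSO.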

Test [19] concerns the target Steroid hormone receptor ERR1 (Homo sapiens) (UniProt P11474). In words: ATG_ERRa_TRANS: Attagene TRANS-FACTORIAL HepG2 Assay for human Estrogen-Related Receptor alpha (ERRa) (AID 2282971; active means hit-call score of the fitted dose curve at least 0.9, where 1 is the maximum). To be noted: HepG2 Attagene TRANS reporter, ERRa transactivation. In a few lines:
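HepG2 cells transiently transfected with multiplexed GAL4-UAS reporter units reading chimeric ERRa-Gal4 activity; 24 h compound exposure. Reporter mRNA measured by RT-PCR, 6-FAM labelling, HpaI digest and capillary electrophoresis; gain of signal fitted versus DMSO baseline.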

Records with an inconclusive call do not appear. Activity calls are given as the source filed them. How the source made its calls, unless noted: active means hit-call score of the fitted dose curve at least 0.9, where 1 is the maximum; inactive means score below 0.9.

Sequence of Transcription factor Sp1 (Homo sapiens) (P08047 whole entry, looked up): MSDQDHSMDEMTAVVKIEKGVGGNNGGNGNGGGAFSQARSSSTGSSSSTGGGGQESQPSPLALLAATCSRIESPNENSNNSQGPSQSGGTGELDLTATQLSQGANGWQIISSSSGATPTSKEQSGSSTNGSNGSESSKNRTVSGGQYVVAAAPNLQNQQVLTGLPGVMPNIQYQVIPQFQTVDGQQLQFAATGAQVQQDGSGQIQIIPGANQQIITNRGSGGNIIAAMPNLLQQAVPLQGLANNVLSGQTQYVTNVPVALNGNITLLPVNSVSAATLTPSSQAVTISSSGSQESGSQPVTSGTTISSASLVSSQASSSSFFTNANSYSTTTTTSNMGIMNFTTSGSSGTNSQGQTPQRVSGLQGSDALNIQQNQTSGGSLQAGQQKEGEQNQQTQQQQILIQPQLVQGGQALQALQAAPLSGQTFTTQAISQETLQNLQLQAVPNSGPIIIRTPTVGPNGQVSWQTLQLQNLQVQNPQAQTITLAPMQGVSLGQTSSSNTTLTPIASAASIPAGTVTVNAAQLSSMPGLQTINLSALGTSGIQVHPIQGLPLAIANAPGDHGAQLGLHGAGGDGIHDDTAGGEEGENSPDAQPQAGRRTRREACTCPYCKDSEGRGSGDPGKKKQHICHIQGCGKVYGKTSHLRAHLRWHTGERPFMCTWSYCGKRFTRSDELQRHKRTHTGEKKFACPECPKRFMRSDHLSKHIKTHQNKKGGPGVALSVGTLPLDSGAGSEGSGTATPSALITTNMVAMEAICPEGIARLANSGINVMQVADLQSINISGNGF
Sequence of Paired box protein Pax-6 (Homo sapiens) (P26367 whole entry, looked up): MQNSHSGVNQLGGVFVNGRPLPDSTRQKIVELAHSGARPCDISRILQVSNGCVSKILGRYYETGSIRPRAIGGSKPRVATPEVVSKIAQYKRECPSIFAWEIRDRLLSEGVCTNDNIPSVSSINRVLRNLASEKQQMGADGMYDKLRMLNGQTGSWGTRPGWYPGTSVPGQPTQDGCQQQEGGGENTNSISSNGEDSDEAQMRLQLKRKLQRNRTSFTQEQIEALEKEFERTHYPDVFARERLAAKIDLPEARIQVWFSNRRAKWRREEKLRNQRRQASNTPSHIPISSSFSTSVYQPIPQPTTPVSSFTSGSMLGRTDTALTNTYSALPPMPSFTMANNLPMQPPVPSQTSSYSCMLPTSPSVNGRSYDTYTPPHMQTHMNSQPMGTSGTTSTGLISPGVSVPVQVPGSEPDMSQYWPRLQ
Sequence of Nuclear receptor subfamily 1 group I member 3 (Homo sapiens) (Q14994 whole entry, looked up, the tested form may be a part): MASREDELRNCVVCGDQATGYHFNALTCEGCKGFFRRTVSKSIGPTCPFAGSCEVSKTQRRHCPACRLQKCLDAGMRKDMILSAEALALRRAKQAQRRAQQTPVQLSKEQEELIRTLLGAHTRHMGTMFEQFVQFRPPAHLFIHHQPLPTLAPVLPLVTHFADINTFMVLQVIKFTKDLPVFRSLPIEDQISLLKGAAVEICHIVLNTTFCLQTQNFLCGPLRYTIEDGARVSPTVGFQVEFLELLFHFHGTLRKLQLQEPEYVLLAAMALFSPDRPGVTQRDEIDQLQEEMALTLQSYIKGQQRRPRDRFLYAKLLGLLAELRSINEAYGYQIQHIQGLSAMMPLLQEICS
Sequence of X-box-binding protein 1 (Homo sapiens) (P17861 whole entry, looked up): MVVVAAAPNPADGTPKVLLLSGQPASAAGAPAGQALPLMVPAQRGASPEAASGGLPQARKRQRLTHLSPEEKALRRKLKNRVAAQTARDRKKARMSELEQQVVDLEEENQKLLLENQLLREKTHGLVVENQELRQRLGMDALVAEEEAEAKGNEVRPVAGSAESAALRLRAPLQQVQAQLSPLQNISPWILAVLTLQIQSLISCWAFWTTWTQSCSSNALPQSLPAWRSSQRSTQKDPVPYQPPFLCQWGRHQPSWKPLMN
Sequence of Estrogen receptor (Homo sapiens) (P03372 whole entry, looked up, the tested form may be a part): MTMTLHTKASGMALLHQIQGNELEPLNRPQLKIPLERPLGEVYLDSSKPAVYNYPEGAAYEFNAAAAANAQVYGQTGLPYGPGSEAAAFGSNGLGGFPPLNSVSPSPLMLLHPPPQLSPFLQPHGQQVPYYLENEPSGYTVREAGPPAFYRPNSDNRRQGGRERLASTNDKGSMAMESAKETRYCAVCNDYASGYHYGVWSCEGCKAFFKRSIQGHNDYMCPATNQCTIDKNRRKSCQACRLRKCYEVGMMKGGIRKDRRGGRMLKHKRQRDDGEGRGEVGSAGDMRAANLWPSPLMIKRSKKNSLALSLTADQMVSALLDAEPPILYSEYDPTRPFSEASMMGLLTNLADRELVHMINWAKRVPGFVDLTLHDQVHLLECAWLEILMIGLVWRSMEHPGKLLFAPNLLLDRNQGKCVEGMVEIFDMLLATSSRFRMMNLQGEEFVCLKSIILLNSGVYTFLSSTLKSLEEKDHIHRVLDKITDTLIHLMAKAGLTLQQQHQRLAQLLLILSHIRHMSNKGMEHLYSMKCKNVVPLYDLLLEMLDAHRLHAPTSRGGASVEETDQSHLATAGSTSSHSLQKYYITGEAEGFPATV
Sequence of Steroid hormone receptor ERR1 (Homo sapiens) (P11474 whole entry, looked up, the tested form may be a part): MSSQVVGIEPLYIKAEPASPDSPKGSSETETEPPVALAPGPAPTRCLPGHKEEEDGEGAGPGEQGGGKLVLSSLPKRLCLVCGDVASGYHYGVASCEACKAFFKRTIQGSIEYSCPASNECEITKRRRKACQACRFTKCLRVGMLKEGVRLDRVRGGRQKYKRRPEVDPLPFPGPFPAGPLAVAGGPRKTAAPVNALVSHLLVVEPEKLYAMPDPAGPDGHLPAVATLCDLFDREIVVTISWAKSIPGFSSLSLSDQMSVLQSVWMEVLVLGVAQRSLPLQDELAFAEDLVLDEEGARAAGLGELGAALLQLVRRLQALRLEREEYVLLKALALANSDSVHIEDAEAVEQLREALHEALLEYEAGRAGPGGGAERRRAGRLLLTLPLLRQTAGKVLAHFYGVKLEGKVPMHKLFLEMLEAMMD

In general, AC50 refers to the concentration at which the activity in the assay is half-maximal. As for `CC(=O)CC(N)=O`, the call in [1], in test [3], in test [4], in [5], in [6] and in [7] was inactive. Moreover, the result in test [8], in test [9], in test [10], in test [11], in [12] and in test [13] was inactive. In addition, the result in [14] was inactive. Moreover, in test [2], the AC50 was 0.0836 µM (active).

In the case of `CC(C)C1=CC2=CC[C@@H]3[C@](C)(CCC[C@@]3(C)C(=O)O)[C@H]2CC1`, the AC50 was 71.2 µM (active) in [1]; 1.33 µM (active) in [2]; 43.1 µM (active) in test [4]; 25.9 µM (active) in test [16]; 89.6 µM (active) in test [7]; 52.1 µM (active) in test [9]. For the same molecule, the AC50 in [10] was 0.551 µM (active); in test [11], 4.54 µM (active); in test [18] it was 31.9 µM (active). The outcome in test [3], in test [15], in [8], in test [17], in test [19] and in [12] was inactive.

Turning to `CCC(CC)C(=O)O`, the result in test [1], in test [2], in test [3], in test [4], in test [15] and in [16] was inactive. In addition, the molecule was called inactive in test [6], in [7], in test [8], in test [9], in test [12] and in [13]. Also, the call in test [14] was inactive.

Consider `CCN(Cc1cccc(S(=O)(=O)O)c1)c1ccc(C(=C2C=CC(=[N+](CC)Cc3cccc(S(=O)(=O)[O-])c3)C=C2)c2ccccc2)cc1`, for which the call in test [1], in test [3], in [5], in [15], in test [16] and in test [6] was inactive. Moreover, the call in [7], in test [8], in test [9], in [11], in [17] and in test [18] was inactive. Besides, the call in test [12] and in [14] was inactive. The AC50 in test [2] is 20.6 µM (active); in test [10] it was 37.4 µM (active).

For `O=c1cc(-c2ccccc2)oc2ccccc12`, the AC50 in [1] is 99.5 µM (active); in test [2], 4.25 µM (active); in test [3], 4.81 µM (active); in [7], 99.5 µM (active); in [8], 25.2 µM (active); in test [11], 30.5 µM (active). Also, the values for the AC50 in test [18] and in test [12] were 4.97 µM (active) and 82.8 µM (active), respectively. For the same molecule, the result in test [5], in test [15], in [16], in test [6], in test [9] and in test [10] was inactive. The molecule was classed as inactive in test [17] and in [13].

These data come from PubChem BioAssay (EPA / NIEHS).
